Values joined by “and” are separate entries in the source; they are usually repeats but may differ in a detail not shown here. Identical values can stand only once. Records with an inconclusive call do not appear. More than one record can exist for a structure, and the calls need not agree. Active and inactive are the calls of the source. How the source made its calls, unless noted: active means hit-call score of the fitted dose curve at least 0.9, where 1 is the maximum; inactive means score below 0.9.
How the values were obtained:
[1] = ATG_PBREM_CIS: Attagene CIS-FACTORIAL HepG2 Assay for human Phenobarbital-responsive Enhancer Module (PBREM) (AID 2282955); details: HepG2 PBREM cis-reporter, Attagene multiplexed transcription; actives raise or lower the signal
Outline: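 Measures endogenous factor action on a phenobarbital-responsive enhancer module. HepG2 transiently carrying cis reporters, 24 h treatment, mRNA read-out by RT-PCR plus capillary electrophoresis.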

[2] = target: Paired box protein Pax-6 (Homo sapiens) (UniProt P26367); test: ATG_Pax6_CIS: Attagene CIS-FACTORIAL HepG2 Assay for human Paired Box 6 (PAX6) (AID 2282956); details: HepG2 CIS-FACTORIAL PAX6 reporter transcription, RNA readout; actives raise or lower the signal
Chain of Paired box protein Pax-6 (Homo sapiens) (P26367 whole entry, looked up): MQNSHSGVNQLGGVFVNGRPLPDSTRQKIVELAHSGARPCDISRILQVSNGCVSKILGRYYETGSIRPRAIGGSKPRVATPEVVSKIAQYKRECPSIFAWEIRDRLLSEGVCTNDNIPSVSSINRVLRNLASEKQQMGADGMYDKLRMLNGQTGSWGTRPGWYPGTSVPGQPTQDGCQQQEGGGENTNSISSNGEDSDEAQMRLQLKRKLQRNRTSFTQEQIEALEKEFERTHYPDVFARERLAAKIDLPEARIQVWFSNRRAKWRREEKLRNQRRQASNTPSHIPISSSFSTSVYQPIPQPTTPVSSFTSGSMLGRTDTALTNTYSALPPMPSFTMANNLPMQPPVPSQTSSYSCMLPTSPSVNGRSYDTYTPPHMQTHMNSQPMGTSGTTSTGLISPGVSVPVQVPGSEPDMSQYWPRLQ
Outline: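 Fluorescent RT-PCR products separated by capillary electrophoresis report PAX6-linked promoter mRNA in HepG2 cells 24 h post-dose. Curves fitted bidirectionally, DMSO as negative control.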

[3] = ATG_PXRE_CIS: Attagene CIS-FACTORIAL HepG2 Assay for human Pregnane X Receptor Element (PXRE) (AID 2282957); details: HepG2 Attagene CIS-FACTORIAL PXRE reporter, mRNA; actives raise or lower the signal
Outline: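 Bidirectional activity, baselined to DMSO, derived from reporter mRNA fluorescence (RT-PCR plus capillary electrophoresis) in HepG2 cells bearing cis-promoter reporter units, 24 h exposure.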

[4] = ATG_PPRE_CIS: Attagene CIS-FACTORIAL HepG2 Assay for human Peroxisome Proliferator-activated Response Element (PPRE) (AID 2282958); details: HepG2 PPRE cis-element reporter, Attagene transcription factor profiling; actives raise or lower the signal
Outline: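 PPRE activity in HepG2: transient cis-reporter transfection, 24 h compound incubation, reporter mRNA by RT-PCR and CE fluorescence; gain/loss fitted against DMSO.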

[5] = ATG_RORE_CIS: Attagene CIS-FACTORIAL HepG2 Assay for human RAR-related Orphan Receptor Element (RORE) (AID 2282959); details: HepG2 Attagene cis-factorial RORE reporter, mRNA; actives raise or lower the signal
Outline: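 A 24-hour exposure of transfected HepG2 hepatoma cells precedes RNA isolation and reporter RT-PCR. Labeled products are digested with HpaI and resolved by capillary electrophoresis, with gain or loss of signal scored relative to DMSO.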

[6] = ATG_Sox_CIS: Attagene CIS-FACTORIAL HepG2 Assay for human SRY-box transcription factor (SOX) (AID 2282960); details: HepG2 Attagene cis-factorial SOX reporter, mRNA; actives raise or lower the signal
Outline: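 HepG2, cis reporter units, 24 h exposure. Reporter mRNA: RT-PCR → FAM labelling → HpaI → CE fluorescence. Bidirectional fit vs DMSO.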

[7] = target: Transcription factor Sp1 (Homo sapiens) (UniProt P08047); test: ATG_Sp1_CIS: Attagene CIS-FACTORIAL HepG2 Assay for human Specificity Protein 1 (Sp1) (AID 2282961); details: HepG2 Sp1 cis-reporter transcription, actives raise or lower the signal
Chain of Transcription factor Sp1 (Homo sapiens) (P08047 whole entry, looked up, the tested form may be a part): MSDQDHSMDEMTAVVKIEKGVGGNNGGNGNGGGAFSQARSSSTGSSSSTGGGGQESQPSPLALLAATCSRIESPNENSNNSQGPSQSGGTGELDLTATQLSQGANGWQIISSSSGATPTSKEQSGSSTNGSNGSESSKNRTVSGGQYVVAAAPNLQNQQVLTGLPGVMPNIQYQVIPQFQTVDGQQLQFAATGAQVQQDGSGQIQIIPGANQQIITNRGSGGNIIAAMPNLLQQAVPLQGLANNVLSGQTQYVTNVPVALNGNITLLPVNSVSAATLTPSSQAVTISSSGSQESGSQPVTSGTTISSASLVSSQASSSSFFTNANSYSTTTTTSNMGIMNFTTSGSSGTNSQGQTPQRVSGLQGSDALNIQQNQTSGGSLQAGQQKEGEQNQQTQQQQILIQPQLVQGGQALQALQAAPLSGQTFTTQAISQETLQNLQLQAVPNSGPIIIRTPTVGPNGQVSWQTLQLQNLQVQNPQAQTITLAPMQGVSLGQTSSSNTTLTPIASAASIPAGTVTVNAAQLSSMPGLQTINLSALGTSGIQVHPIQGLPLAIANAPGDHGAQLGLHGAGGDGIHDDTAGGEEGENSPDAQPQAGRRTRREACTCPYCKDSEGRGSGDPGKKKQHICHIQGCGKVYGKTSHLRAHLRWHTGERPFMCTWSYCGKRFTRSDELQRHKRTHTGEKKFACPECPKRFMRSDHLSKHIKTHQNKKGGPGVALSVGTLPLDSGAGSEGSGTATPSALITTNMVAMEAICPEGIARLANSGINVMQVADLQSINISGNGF
Outline: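 Liver-derived HepG2 cells, cis-element reporter library, 24 h treatment; RNA isolated, cDNA amplified with reporter-specific primers, FAM-labeled fragments sized on capillary analyzer. DMSO baseline, bidirectional curve fit.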

[8] = ATG_SREBP_CIS: Attagene CIS-FACTORIAL HepG2 Assay for human Sterol Regulatory Element Binding (SREBP) (AID 2282962); details: HepG2 Attagene cis-factorial SREBP reporter, mRNA; actives raise or lower the signal
Outline: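 Endogenous factor activity is measured in HepG2 through multiplexed reporter units under cis-element control. Following a 24 h incubation, reporter transcripts are reverse-transcribed, PCR-amplified and sized by capillary electrophoresis; activity is fitted in both directions relative to DMSO.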

[9] = target: Signal transducer and activator of transcription 3 (Homo sapiens) (UniProt P40763); test: ATG_STAT3_CIS: Attagene CIS-FACTORIAL HepG2 Assay for human Signal Transducer and Activator of Transcription 3 (STAT3) (AID 2282963); details: HepG2, Attagene cis-factorial STAT3 reporter transcription; actives raise or lower the signal
Chain of Signal transducer and activator of transcription 3 (Homo sapiens) (P40763 whole entry, looked up): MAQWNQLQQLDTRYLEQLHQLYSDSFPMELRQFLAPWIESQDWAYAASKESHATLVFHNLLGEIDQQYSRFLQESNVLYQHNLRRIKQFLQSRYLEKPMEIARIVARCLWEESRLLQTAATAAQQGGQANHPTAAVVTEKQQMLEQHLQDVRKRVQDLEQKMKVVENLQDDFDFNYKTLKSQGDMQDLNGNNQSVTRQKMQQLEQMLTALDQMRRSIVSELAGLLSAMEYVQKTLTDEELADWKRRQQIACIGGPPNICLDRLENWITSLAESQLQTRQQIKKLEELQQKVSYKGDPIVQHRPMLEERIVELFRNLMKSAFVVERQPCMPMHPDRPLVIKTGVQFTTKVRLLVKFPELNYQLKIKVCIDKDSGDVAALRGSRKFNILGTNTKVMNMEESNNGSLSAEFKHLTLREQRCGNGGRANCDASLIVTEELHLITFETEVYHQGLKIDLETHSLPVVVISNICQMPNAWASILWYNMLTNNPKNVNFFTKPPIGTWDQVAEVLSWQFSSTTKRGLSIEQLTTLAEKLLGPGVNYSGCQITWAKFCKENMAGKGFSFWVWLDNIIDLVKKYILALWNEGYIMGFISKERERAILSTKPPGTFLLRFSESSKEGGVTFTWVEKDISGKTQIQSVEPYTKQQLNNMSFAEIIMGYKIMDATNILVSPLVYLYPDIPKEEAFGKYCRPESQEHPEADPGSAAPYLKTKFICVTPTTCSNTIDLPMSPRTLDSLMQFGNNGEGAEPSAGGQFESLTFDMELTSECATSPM
Outline: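 HepG2, MRTU-transfected, 24 h dosing. RNA → RT → PCR → FAM label → HpaI → CE. Bidirectional fit vs DMSO.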

[10] = ATG_TA_CIS: Attagene CIS-FACTORIAL HepG2 Assay for human TA Basal Promoter (AID 2282964); details: HepG2 Attagene CIS-factorial TA basal promoter reporter; actives raise or lower the signal
Outline: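 Transient MRTU transfection of HepG2 preceded 24 h compound exposure. Reporter mRNA levels were then read by RT-PCR with capillary electrophoresis, and this background-control endpoint was fitted bidirectionally to DMSO.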

[11] = ATG_TCF_b_cat_CIS: Attagene CIS-FACTORIAL HepG2 Assay for human T-Cell-Factor with beta-catenin (TCF/b-cat) (AID 2282965); details: HepG2 TCF/beta-catenin cis-reporter transcription, actives raise or lower the signal
Outline: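 HepG2 cells transiently transfected with multiple cis-promoter-regulated reporter transcription units, so endogenous transcription factor activity is measured. Reporter mRNA read 24 hours after dosing by RT-PCR, fluorescent labelling and capillary electrophoresis; bidirectional fitting against DMSO.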

[12] = ATG_TAL_CIS: Attagene CIS-FACTORIAL HepG2 Assay for human TAL Basal Promoter (AID 2282966); details: HepG2 Attagene cis-factorial TAL promoter reporter; actives raise or lower the signal;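 further: background control endpoint measuring basal TAL promoter reporter mRNA not a specific factor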
Outline: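 Human hepatoma HepG2 cells, transfected with promoter-regulated reporter units, were treated 24 h. Reporter transcript levels, measured through RT-PCR and capillary electrophoresis, were fitted for gain or loss relative to DMSO.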

[13] = ATG_TGFb_CIS: Attagene CIS-FACTORIAL HepG2 Assay for human Transforming Growth Factor (TGF) (AID 2282967); details: HepG2 Attagene CIS TGFb reporter, mRNA transcription; actives raise or lower the signal
Outline: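 After a 24-hour incubation with compound, transfected HepG2 cells were lysed for RNA; reporter cDNA was amplified, fluorescently end-labeled and separated by CE. DMSO served as baseline for bidirectional fits.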

[14] = ATG_VDRE_CIS: Attagene CIS-FACTORIAL HepG2 Assay for human Vitamin D Receptor Element (VDRE) (AID 2282968); details: HepG2 VDRE cis-reporter transcription, actives raise or lower the signal
Outline: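 Steps: transfect HepG2 with multiple reporter transcription units; dose chemicals 24 h; isolate RNA; RT-PCR; label with 6-FAM primer extension; HpaI digest; capillary electrophoresis. Curves fitted both directions against DMSO.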

[15] = target: Nuclear receptor subfamily 1 group I member 3 (Homo sapiens) (UniProt Q14994); test: ATG_CAR_TRANS: Attagene TRANS-FACTORIAL HepG2 Assay for human Constitutive Androstane Receptor (CAR) (AID 2282969; active means hit-call score of the fitted dose curve at least 0.9, where 1 is the maximum;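 further: activators raise reporter mRNA above DMSO so AC50 marks induction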); details: HepG2 Attagene TRANS-FACTORIAL CAR reporter
Chain of Nuclear receptor subfamily 1 group I member 3 (Homo sapiens) (Q14994 whole entry, looked up, the tested form may be a part): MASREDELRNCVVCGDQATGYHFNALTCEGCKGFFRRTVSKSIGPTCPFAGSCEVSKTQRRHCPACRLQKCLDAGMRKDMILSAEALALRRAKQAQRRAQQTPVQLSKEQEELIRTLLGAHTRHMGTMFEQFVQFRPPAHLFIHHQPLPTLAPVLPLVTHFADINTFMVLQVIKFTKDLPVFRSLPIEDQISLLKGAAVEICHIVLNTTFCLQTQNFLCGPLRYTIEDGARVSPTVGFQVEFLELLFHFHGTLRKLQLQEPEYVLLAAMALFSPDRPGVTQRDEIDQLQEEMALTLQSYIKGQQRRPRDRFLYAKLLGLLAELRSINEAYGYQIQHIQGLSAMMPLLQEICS
Outline: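 Steps: transient transfection of HepG2 with multiple GAL4-UAS reporter units; 24 h compound incubation; RNA isolation, RT-PCR, 6-FAM primer extension, HpaI digest; capillary electrophoresis. Gain-of-signal relative to DMSO negative control.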

[16] = target: Estrogen receptor (Homo sapiens) (UniProt P03372); test: ATG_ERa_TRANS: Attagene TRANS-FACTORIAL HepG2 Assay for human Estrogen Receptor alpha (ERa) (AID 2282970; active means hit-call score of the fitted dose curve at least 0.9, where 1 is the maximum); details: HepG2 Attagene TRANS ERa GAL4 reporter, mRNA
Chain of Estrogen receptor (Homo sapiens) (P03372 whole entry, looked up, the tested form may be a part): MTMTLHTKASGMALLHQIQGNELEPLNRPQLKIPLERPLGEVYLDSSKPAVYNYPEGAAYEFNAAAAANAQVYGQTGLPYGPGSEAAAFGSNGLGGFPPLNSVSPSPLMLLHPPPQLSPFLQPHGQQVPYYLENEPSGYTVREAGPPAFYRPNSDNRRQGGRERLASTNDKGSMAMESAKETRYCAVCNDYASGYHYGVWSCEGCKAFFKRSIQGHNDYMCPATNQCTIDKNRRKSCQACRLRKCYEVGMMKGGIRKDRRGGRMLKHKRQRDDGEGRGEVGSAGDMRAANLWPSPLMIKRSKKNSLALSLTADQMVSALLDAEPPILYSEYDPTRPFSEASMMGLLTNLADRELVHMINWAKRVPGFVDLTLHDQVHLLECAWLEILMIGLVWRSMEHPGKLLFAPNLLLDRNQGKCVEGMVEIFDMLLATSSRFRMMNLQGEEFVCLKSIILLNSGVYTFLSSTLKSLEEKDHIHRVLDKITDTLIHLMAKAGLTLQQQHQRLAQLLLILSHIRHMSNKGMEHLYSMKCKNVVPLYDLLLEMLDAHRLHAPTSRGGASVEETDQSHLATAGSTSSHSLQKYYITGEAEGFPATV
Outline: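 Signal derives from fluorescence of labelled reporter PCR fragments separated by capillary electrophoresis. HepG2 cells transiently carrying multiple GAL4-UAS reporter units were treated 24 hours, and induction above DMSO baseline was fitted as activity.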

[17] = target: X-box-binding protein 1 (Homo sapiens) (UniProt P17861); test: ATG_Xbp1_CIS: Attagene CIS-FACTORIAL HepG2 Assay for human X-box Binding Protein 1 (XBP1) (AID 2282972); details: HepG2 XBP1 cis-element reporter, Attagene multiplex; actives raise or lower the signal
Chain of X-box-binding protein 1 (Homo sapiens) (P17861 whole entry, looked up): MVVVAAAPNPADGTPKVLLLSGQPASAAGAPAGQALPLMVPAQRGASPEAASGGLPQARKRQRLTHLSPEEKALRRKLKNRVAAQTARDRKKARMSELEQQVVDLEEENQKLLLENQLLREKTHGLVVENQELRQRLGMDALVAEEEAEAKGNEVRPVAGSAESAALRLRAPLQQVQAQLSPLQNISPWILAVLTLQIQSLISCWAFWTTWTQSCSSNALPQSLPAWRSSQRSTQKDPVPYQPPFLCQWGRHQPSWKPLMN
Outline: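 Multiplexed cis-reporter readout in transfected HepG2 liver cells. Exposure lasted 24 hours. Activity in either direction was fitted against DMSO as negative control and baseline.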

[18] = ATG_M_19_TRANS: Attagene TRANS-FACTORIAL HepG2 Assay for M19 Transcription Factor (Internal Marker) (AID 2282974; active means hit-call score of the fitted dose curve at least 0.9, where 1 is the maximum); details: HepG2 Attagene TRANS-FACTORIAL M19 internal marker reporter
Outline: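 Transfected HepG2 (GAL4-UAS MRTUs), 24 h compound, TriZol RNA, DNase-treated RT, reporter PCR, FAM label, HpaI digest, CE fluorescence; gain vs DMSO.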

[19] = target: Steroid hormone receptor ERR1 (Homo sapiens) (UniProt P11474); test: ATG_ERRa_TRANS: Attagene TRANS-FACTORIAL HepG2 Assay for human Estrogen-Related Receptor alpha (ERRa) (AID 2282971; active means hit-call score of the fitted dose curve at least 0.9, where 1 is the maximum); details: HepG2 Attagene TRANS reporter, ERRa transactivation
Chain of Steroid hormone receptor ERR1 (Homo sapiens) (P11474 whole entry, looked up, the tested form may be a part): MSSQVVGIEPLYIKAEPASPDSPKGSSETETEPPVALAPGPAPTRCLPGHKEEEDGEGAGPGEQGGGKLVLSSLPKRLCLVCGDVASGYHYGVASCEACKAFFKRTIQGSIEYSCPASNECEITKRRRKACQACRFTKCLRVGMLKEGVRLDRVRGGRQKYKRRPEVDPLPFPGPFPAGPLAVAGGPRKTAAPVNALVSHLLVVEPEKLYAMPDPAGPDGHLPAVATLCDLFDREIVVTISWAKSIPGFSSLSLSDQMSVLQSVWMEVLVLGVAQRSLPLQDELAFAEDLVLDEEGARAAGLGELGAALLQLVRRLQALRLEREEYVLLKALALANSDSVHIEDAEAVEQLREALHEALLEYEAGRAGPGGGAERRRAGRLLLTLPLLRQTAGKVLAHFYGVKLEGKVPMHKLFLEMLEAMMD
Outline: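 Signal gain relative to DMSO for an ERRa-Gal4 chimeric receptor, read as reporter mRNA by RT-PCR/capillary electrophoresis. Human HepG2 liver cells, transient multiplex reporter transfection, 24 h chemical exposure.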

[20] = ATG_GAL4_TRANS: Attagene TRANS-FACTORIAL HepG2 Assay for GAL4 (Internal Marker) (AID 2282976; active means hit-call score of the fitted dose curve at least 0.9, where 1 is the maximum); details: HepG2 Attagene TRANS GAL4 internal marker reporter
Outline: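 Liver HepG2 line bearing multiplexed GAL4-UAS reporter constructs; 24 h chemical treatment. Transcripts were quantified as fluorescent fragments on capillary electrophoresis after RT-PCR and HpaI cut, with activity fitted upward from DMSO.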

Measured: AC50

CCN(CC)c1ccc2c(C)cc(=O)oc2c1
active: [2] 65.9 µM | [3] 2.92 µM | [4] 50.2 µM | [14] 9.28 µM | [16] 25.4 µM
not listed: [19] | [20]
inactive: all other assays above

O[Si](c1ccccc1)(c1ccccc1)c1ccccc1
active: [3] 0.897 µM | [8] 69.1 µM | [16] 4.11 µM
not listed: [18] | [20]
inactive: all other assays above

CCCCC(CC)COP(=O)(O)OCC(CC)CCCC (stereo not given)
active: [3] 9.1 µM | [4] 5.45 µM | [11] 42.7 µM | [14] 27.6 µM
not listed: [18] | [19] | [20]
inactive: all other assays above

CC(Cc1ccc(O)c(O)c1)C(C)Cc1ccc(O)c(O)c1 (stereo not given)
inactive: [4] | [8] | [9] | [13] | [15] | [20]
active: [1] 9.19 µM | [2] 22.1 µM | [3] 8.39 µM | [5] 6.13 µM | [6] 33.4 µM | [7] 8.73 µM | [10] 18.4 µM | [11] 18.7 µM | [12] 6.72 µM | [14] 5.93 µM | [16] 9.13 µM | [17] 14.4 µM

O=S(=O)(OCCOC(F)(F)F)C(F)(F)F
inactive: all assays above

COC(=O)CCC(F)(F)C(F)(F)C(F)(F)C(F)(F)F
active: [16] 5.85 µM
not listed: [19]
inactive: all other assays above

OCCCC(F)(F)C(F)(F)C(F)(F)C(F)(F)C(F)(F)C(F)(F)C(F)(F)F
active: [1] 150 µM | [2] 50 µM and 41.8 µM | [5] 247 µM | [6] 68.9 µM | [7] 96.5 µM | [8] 50 µM | [9] 78.9 µM | [11] 33.7 µM | [12] 88.7 µM | [14] 150 µM | [16] 13.7 µM and 13.2 µM | [17] 72.5 µM and 97.8 µM
inactive: [1] | [4] | [5] | [6] | [7] | [8] | [9] | [10] | [11] | [12] | [13] | [14] | [19]
